Bioassay records (PubChem)
In the library only some 7% were active in any assay of this set; here they are far more common.
rCAG RNA binder: r(CAG) repeat RNA binding; 1.3% of 370,000 active; TO-PRO-1 dye displacement fluorescence; AID 651821; inhibition, % at 3 µM;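 active means inhibition above the plate cutoff, the mean of all test compounds on that plate plus 3 SD, cut at about 35% in these data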;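 further: 0% = DMSO alone and 100% = 100 µM mitoxantrone as full dye displacement; higher means more dye released from RNA so lower well fluorescence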
GRIN3A LBD mod: modulates the human NR3A ligand-binding domain; Tm shift relative to glycine control, % at 25 µM; AID 1259313; 2.5% of 340,000 active; NR3A LBD differential scanning fluorimetry, Tm shift; 0% = protein alone, 100% = glycine-bound protein;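 active means melting temperature shift of at least 10% of the positive control shift, at one fixed dose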
ADAM10 inh: inhibits human ADAM10; recombinant ADAM10, EDANS/DABCYL FRET peptide cleavage, 3 h; inhibition, % at 7 µM; 0.62% of 370,000 active;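 active means inhibition above a per-campaign cutoff equal to the mean of compounds falling between control-based bounds plus 3 SD, cut at about 20% in these data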;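 further: 0% = DMSO wells while the 100% control is not disclosed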
Target sequence (O14672 214-748 limits assumed): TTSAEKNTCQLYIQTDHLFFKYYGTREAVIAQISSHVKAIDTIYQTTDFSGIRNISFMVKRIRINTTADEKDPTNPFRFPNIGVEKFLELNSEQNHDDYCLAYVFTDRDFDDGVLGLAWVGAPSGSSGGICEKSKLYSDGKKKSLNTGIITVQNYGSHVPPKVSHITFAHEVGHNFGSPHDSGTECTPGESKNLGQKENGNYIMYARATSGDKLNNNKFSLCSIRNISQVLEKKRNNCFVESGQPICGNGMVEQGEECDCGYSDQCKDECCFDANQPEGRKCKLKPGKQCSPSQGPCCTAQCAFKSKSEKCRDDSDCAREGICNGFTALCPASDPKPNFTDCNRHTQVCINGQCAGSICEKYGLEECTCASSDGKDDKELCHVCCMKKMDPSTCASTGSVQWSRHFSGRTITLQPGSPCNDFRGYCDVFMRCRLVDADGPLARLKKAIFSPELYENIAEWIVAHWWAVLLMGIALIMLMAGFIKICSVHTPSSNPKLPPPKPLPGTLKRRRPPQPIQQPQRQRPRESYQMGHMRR
ADAM17 inh: inhibitors of human ADAM17; 0.83% of 370,000 active; inhibition, % at 6.95 µM; AID 720648; recombinant ADAM17, EDANS/DABCYL FRET peptide cleavage;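 active means inhibition above the mean of compounds lying between control limits plus 3 SD, set per campaign, cut at about 8.5% in these data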;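 further: 0% = DMSO-only wells as the low control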
KLK7 zymogen act: proKLK7 (human) activation, primary screen | purified proKLK7, EDANS-DABCYL substrate fluorescence; 100% is mature enzyme control, 0% vehicle | P49862 | activation, % at 7 µM | 0.9% of 370,000 active | AID 652039;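 active means activation above the mean of all tested compounds plus 3 SD, computed per campaign excluding outliers beyond control limits, cut at about 13% in these data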
AHR act: activates the human aryl hydrocarbon receptor | P35869 | AHR-responsive luciferase reporter cells, luminescence | activation, % at 5 µM | 2.5% of 320,000 active; in the data active means activation above about 47%;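 further: 0% = vehicle wells and 100% = reference agonist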
ADAM10 confirm: human ADAM10 inhibition, confirmation. shares compounds with ADAM10 inh. ADAM10 QFRET peptide cleavage, EDANS fluorescence. inhibition, % at 6.95 µM. 1% of 2,100 active. AID 743208;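 active means inhibition above about 20% chosen separately for each screening run, limit read from the data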;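 further: 0% = DMSO wells and 100% = marimastat wells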
ADAM17 ctr: ADAM17 inhibition, counter-screen for ADAM10 exosite hits; shares compounds with ADAM10 inh; ADAM17 QFRET peptide cleavage, EDANS fluorescence; inhibition, % at 6.95 µM; 0.5% of 2,100 active;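 active means mean triplicate inhibition above the solvent-only control wells' mean plus 3 SD, cut at about 12% in these data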;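 further: 0% = DMSO wells and 100% = marimastat wells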
ADAM10 ctr: counter-screen for ADAM17 exosite inhibitors: inhibitors of human ADAM10; recombinant ADAM10, EDANS/DABCYL FRET peptide cleavage, 3 h; shares compounds with ADAM17 inh; inhibition, % at 6.95 µM; 47% of 2,900 active;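 active means mean inhibition over the triplicate runs exceeds the activity threshold set in the earlier primary screen, cut at about 20% in these data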;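 further: 0% = DMSO wells and 100% = marimastat wells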
ADAM17 confirm: confirmation of inhibitors of human ADAM17; 65% of 2,900 active; inhibition, % at 6.95 µM; recombinant ADAM17, EDANS/DABCYL QFRET peptide cleavage; shares compounds with ADAM17 inh;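 active means mean inhibition across replicates above the hit cutoff set in the primary screen, cut at about 8.5% in these data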;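 further: 0% = DMSO wells and 100% = marimastat wells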
* = called active by the depositor; nt = no result shown.

SMILES	rCAG RNA binder	GRIN3A LBD mod	ADAM10 inh	ADAM17 inh	KLK7 zymogen act	AHR act	ADAM10 confirm	ADAM17 ctr	ADAM10 ctr	ADAM17 confirm
CCOC(=O)c1ccc(N/C(=N\S(=O)(=O)c2ccc(F)cc2F)c2ccccc2)cc1	3.1	-3.7	30.2*	11.8*	0.5	0.9	3.1	0.6	27.4*	17.6*
Cc1cc(=O)oc2cc(OCC(=O)N3CCN(C(=O)c4ccco4)CC3)ccc12	1.1	0.5	-212.2	-75.5	-0.8	-0.1	nt	nt	nt	nt
O=C(c1ccc(C(F)(F)F)cc1)N1CCC(=O)N(C(COCc2ccc(Cl)cc2)Cc2ccccc2)CC1 (centres undefined)	-7.6	-30.7	20.4*	9.9*	0.9	1.3	3.6	1.7	13.5	8.7*
COc1ccc(C(=O)Nc2ccc(Cl)cn2)cc1S(=O)(=O)N1CCCC1	-1.3	-1.6	2.2	-5.9	-0.5	3.6	nt	nt	nt	nt
CC1(C(=O)OCC(=O)Nc2nc(-c3ccc(F)c(F)c3)cs2)CC1(Cl)Cl (centres undefined)	0.4	7.1	20.7*	9.3*	-0.1	-4.3	8.3	2.4	24.4*	15.6*
COC(=O)C1CN(Cc2cn(Cc3ccc(C)cc3)nn2)CCS(=O)(=O)N1Cc1ccc(C)cc1 (centres undefined)	2.1	nt	8.8	6.0	0.0	nt	nt	nt	nt	nt
CCCCCCCCNS(=O)(=O)/C=C/c1ccccc1CNC(=O)OC(C)(C)C	2.1	nt	20.9*	10.7*	0.2	nt	12.2	3.3	31.4*	14.9*
CCN(c1ccc(NS(=O)(=O)c2cc(Cl)ccc2Cl)cc1)C(C)C	13.5	-8.0	24.2*	11.2*	0.2	2.7	2.5	0.8	13.3	10.0*
COc1cc(NC(=S)NCCC(c2ccccc2)c2ccccc2)cc(OC)c1	3.7	-3.1	22.9*	11.6*	-0.1	5.4	9.1	1.9	20.2*	12.6*
CCOc1ccc(S(=O)(=O)n2cc(-c3ccc(F)cc3)c(N)n2)cc1	4.0	-3.0	11.8	2.5	0.2	26.5	nt	nt	nt	nt
CCC[C@H]1CN(c2ccc(Br)cc2)C(=O)[C@@H]1CC(=O)Nc1ccccc1	2.0	nt	24.3*	18.2*	0.9	nt	0.1	0.4	19.8*	4.3
COc1ccc(C(CC(=O)c2ccc(C)cc2)Nc2ccc([N+](=O)[O-])cc2)cc1 (centres undefined)	16.1	-11.3	20.2*	14.4*	0.7	-1.6	6.3	2.2	19.2	13.1*
CC(O)(c1ccc(F)c(F)c1)c1nc(-c2ccc3ccccc3c2)cs1 (centres undefined)	7.4	nt	44.3*	21.7*	1.3	nt	7.3	3.1	17.1	9.4*
O=C1NC(Cc2ccccc2)c2nc3ccccc3c(=O)n2-c2cc(Cl)ccc21 (centres undefined)	4.2	nt	25.4*	16.7*	0.6	0.5	4.0	0.8	22.7*	11.6*
Cc1nn(CC(=O)Nc2ccc(C(=O)N3CCCCC3)cc2)c(=O)c2ccccc12	-0.4	0.7	2.6	-5.0	0.8	1.3	nt	nt	nt	nt
CCOC(=O)C(Cc1nc(OCc2ccccc2)cc(OCc2ccccc2)n1)=NO	3.2	-8.1	28.4*	8.8*	0.2	nt	8.7	3.1	23.6*	12.1*
COc1ccc2c(c1)CCCN2C(=O)C1CCCN(S(=O)(=O)c2ccc(C(C)(C)C)cc2)C1 (centres undefined)	8.2	nt	9.4	1.5	-0.1	nt	nt	nt	nt	nt
N=c1n(Cc2ccc(Cl)cc2)c2ccccc2n1CC(O)COc1ccccc1 (centres undefined)	18.5	-2.3	-1.1	-1.6	-0.1	5.5	nt	nt	nt	nt
CCN(c1ccccc1)S(=O)(=O)c1ccc(Cl)c(NC(=O)CSc2ncn[nH]2)c1	8.9	-3.8	22.7*	2.0	-0.8	0.2	3.0	3.1	nt	nt
Cc1ccc(C)c(S(=O)(=O)N2CCN(C(=O)c3n[nH]c(=O)c4ccccc34)CC2)c1	4.1	3.1	-3.0	-0.7	0.2	-1.4	nt	nt	nt	nt
COc1ccc(NC(=O)CC2C(=O)N(C)C(=S)N2CCc2ccc(F)cc2)cc1 (centres undefined)	5.2	-2.1	20.8*	11.8*	0.8	3.4	0.8	0.1	25.3*	14.1*
COc1ccc(N2CCc3c(C)nc4c(OC)cccc4c32)cc1	6.6	-2.2	-2.2	-4.4	-0.7	8.4	nt	nt	nt	nt
CCCCCN1CCCCC(NC(=O)c2cccc(C(F)(F)F)c2)C1=O (centres undefined)	-3.5	nt	-2.8	-2.4	-0.3	nt	nt	nt	nt	nt
NC(=O)CC(NC(=O)c1ccc(Br)cc1)c1ccc(N2CCCCCC2)c([N+](=O)[O-])c1 (centres undefined)	0.7	-10.1	21.8*	11.7*	-0.5	4.6	3.3	1.2	9.7	5.5
OC(c1ccccc1)(c1nc(-c2ccc3c(c2)OCO3)cs1)C(F)(F)F (centres undefined)	4.6	nt	22.7*	9.2*	0.1	nt	12.6	3.6	25.3*	14.2*
SMILES	rCAG RNA binder	GRIN3A LBD mod	ADAM10 inh	ADAM17 inh	KLK7 zymogen act	AHR act	ADAM10 confirm	ADAM17 ctr	ADAM10 ctr	ADAM17 confirm
Cc1ccc(NC(=O)COC(=O)/C(=C/c2cccs2)c2cccs2)cc1S(=O)(=O)N(C)C	19.9	-13.5	24.1*	15.3*	-0.1	-0.1	6.6	2.9	11.6	13.0*
CCCCc1c(-c2ccc(F)cc2F)ncn1CCc1ccccc1OC	-2.5	nt	15.2	5.7	-0.2	nt	nt	nt	nt	nt
COc1ccc(CNC(=O)COC(=O)c2cc(C)nc3ccccc23)cc1	3.0	4.4	-29.6	-5.1	-0.2	0.2	nt	nt	nt	nt
FC(F)(F)c1cc(-c2ccccc2)nc(N2CCCCC2)n1	-0.9	-1.7	9.3	0.3	-0.1	1.6	nt	nt	nt	nt
O=C(NCc1ccccc1)OC1CC2CC1[C@H]1CCCCN1C2 (some centres undefined)	6.8	nt	-9.0	-5.5	0.0	nt	nt	nt	nt	nt
Cc1ccc(S(=O)(=O)NCC2Cc3ccccc3N2S(=O)(=O)c2ccc(C)cc2)cc1 (centres undefined)	nt	nt	22.1*	9.2*	nt	nt	7.3	2.8	38.7*	16.9*
